Laboratory results taken from PubChem BioAssay (EPA / NIEHS).
Inconclusive results are not listed. Active and inactive are the calls of the source. The calls were made as follows: active = hit-call score of the fitted dose curve at least 0.9, where 1 is the maximum; inconclusive = response in the unintended direction; inactive = score below 0.9.

read-out: ABC Transporter (ABCB1), ABCB1 (gene 5243); assay: CLD_ABCB1_24hr: CellzDirect (CLD) Gene Expression Assay for ABC Transporter (ABCB1) at 24 hours (AID 2283684);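 as to AC50: potency for increase in ABCB1 mRNA relative to DMSO vehicle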
Protocol: CLD_24hr is a cell-based, multiplexed-readout assay that uses hepatocyte, a human liver primary cell, with measurements taken at 24 hours after chemical dosing in a 96-well plate.CLD_ABCB1_24hr is one of 16 assay component(s) measured or calculated from the CLD_24hr assay. It is designed to make measurements of mRNA induction, a form of inducible reporter, as detected with chemiluminescence signals by Quantitative Nuclease Protection Assay (qNPA) technology.Data from the assay component CLD_ABCB1_24hr was analyzed at the endpoint, CLD_ABCB1_24hr, in the positive analysis fitting direction relative to DMSO as the negative control and baseline of activity. Using a type of inducible reporter, gain-of-signal activity can be used to understand changes in the reporter gene as they relate to the gene ABCB1. Furthermore, this assay endpoint can be referred to as a primary readout. To generalize the intended target to other relatable targets, this assay endpoint is annotated to the transporter intended target family, where subfamily is ABC transporter.
Human hepatocyte cultures were treated daily for two consecutive days with fresh dosing solutions containing appropriate concentrations of the 320 ToxCast chemicals (chemical identities were blinded to CellzDirect and other ToxCast collaborators), vehicle control (0.2% DMSO), and positive control inducers as summarized in Table 1. Due to the large number of treatment groups and chemicals examined, the ToxCast chemicals were divided into two groups (spanning two independent cultures of hepatocytes from separate donor preparations (Hu778: ToxCast plates 1 and 2; Hu776: ToxCast plates 3 and 4). Each preparation of human hepatocyte cultures was treated with respective vehicle control, medium only control, set of six positive controls/reference chemicals for the five hepatic receptor pathways, and a subset of eight of the ToxCast chemicals (indoxacarb, pyrithiobac-sodium, norflurazon, cyhalofop-butyl, methomyl, thiram, acetochlor, and propiconazole). These replicate data, coupled with internal replicates designed within the blinded ToxCast chemical library, provided additional data to evaluate interindividual differences between hepatocyte preparations and their potential impact on chemical profiles.Cell morphology and integrity were evaluated using phase-contrast microscopy as an indicator of hepatocyte cell health (Tyson & Green, 1987). Cultures for each treatment group (i.e., media, vehicle [0.2% DMSO], positive control inducers [multiple concentrations], and the ToxCast chemicals [multiple concentrations]) were observed and cell morphology was assessed relative to vehicle control cultures at each harvest time point (0, 6, 24, or 48 h). […] Images were evaluated at the conclusion of the study to assess changes in cell integrity and account for the effects of chemical exposure on uncharacteristic changes in concentration-dependent gene expression profiles. The results from these determinations of apparent cytotoxicity were annotated (yes/no) alongside the corresponding qNPA data for reference.At the conclusion of each treatment period, hepatocyte cultures (96-well) were washed with 1 volume of HBSS, lysed by addition of 25 ul ArrayPlate lysis buffer (HTG, Tucson, AZ), and 70 ul/well of Denaturation Oil, denatured by incubation at 95C for 10 min, and frozen at approximately -70C until analysis by nuclease protection assay (qNPA) (Roberts et al., 2007). For qNPA analysis, cell lysates were thawed at 50C for approximately 30 min, qNPA probes were added, and samples were incubated at 95C for 10 min to begin the detection process by denaturing the target RNA, dissociating the duplexes and secondary structure hybridization. At the conclusion of the hybridization period, S1 nuclease reagent was added to each sample to digest all nonprotected nucleotides at 50C for 60-90 min. […]

SMILES	outcome	AC50
Cc1[nH]c(=O)n(C(C)(C)C)c(=O)c1Cl	inactive	
O=S1OCC2C(CO1)C1(Cl)C(Cl)=C(Cl)C2(Cl)C1(Cl)Cl (stereo not given)	inactive	
COC(=O)c1ccccc1S(=O)(=O)NC(=O)N(C)c1nc(C)nc(OC)n1	inactive	
O=C(O)C(F)(F)C(F)(F)C(F)(F)C(F)(F)C(F)(F)C(F)(F)C(F)(F)F	inactive	
OCCOc1ccccc1	inactive	
CCC(C)Nc1c([N+](=O)[O-])cc(C(C)(C)C)cc1[N+](=O)[O-] (stereo not given)	inactive	
ClC1C(Cl)C(Cl)C(Cl)C(Cl)C1Cl (stereo not given)	inactive	
N#Cc1c(Cl)c(Cl)c(Cl)c(C#N)c1Cl	inactive	
CCC(C)(NC(=O)c1cc(Cl)c(C)c(Cl)c1)C(=O)CCl (stereo not given)	inactive	
O=C1c2ccccc2C(=O)N1SC(Cl)(Cl)Cl	inactive	
O=C(O)CCCOc1ccc(Cl)cc1Cl	inactive	
C[C@H]1[C@H](c2ccc(Cl)cc2)SC(=O)N1C(=O)NC1CCCCC1		35.2 µM (active)
[2H]C1([2H])[n+]2ccccc2-c2cccc[n+]2C1([2H])[2H]	inactive	
CCN(CC)C(=O)SCc1ccc(Cl)cc1	inactive	
COP(=S)(OC)Oc1ccc([N+](=O)[O-])cc1	inactive	
C#CCN1C(=O)COc2cc(F)c(N3C(=O)C4=C(CCCC4)C3=O)cc21	inactive	
COP(=O)(OC)OC=C(Cl)Cl	inactive	
O=C(O)COc1ccc(Cl)cc1Cl	inactive	
CC(C)N(C(=O)COc1nnc(C(F)(F)F)s1)c1ccc(F)cc1	inactive	
CCS(=O)(=O)c1cccnc1S(=O)(=O)NC(=O)Nc1nc(OC)cc(OC)n1	inactive	

SMILES	outcome	AC50
Oc1cc(Cl)ccc1Oc1ccc(Cl)cc1Cl	inactive	
CC(C)(C)C(O)C(Oc1ccc(Cl)cc1)n1cncn1 (stereo not given)	inactive	
COc1cc(OC)nc(NC(=O)NS(=O)(=O)c2cc(NC=O)ccc2C(=O)N(C)C)n1	inactive	
CC(C)OC(=O)Nc1cccc(Cl)c1	inactive	
CCCN(CCOc1c(Cl)cc(Cl)cc1Cl)C(=O)n1ccnc1		32.7 µM (active)
N#CN	inactive	
CNC(=O)Oc1cccc(N=CN(C)C)c1	inactive	
CC[C@H](C)[C@H]1O[C@]2(C=C[C@@H]1C)C[C@@H]1C[C@@H](C/C=C(\C)[C@@H](O[C@H]3C[C@H](OC)[C@@H](O[C@H]4C[C@H](OC)[C@@H](O)[C@H](C)O4)[C@H](C)O3)[C@@H](C)/C=C/C=C3\CO[C@@H]4[C@H](O)C(C)=C[C@@H](C(=O)O1)[C@]34O)O2 (tested in a mixture with another compound)		5.84 µM (active)
CNC(=O)CSP(=S)(OC)OC	inactive	
COc1nn(CSP(=S)(OC)OC)c(=O)s1	inactive	
CCOC1Oc2ccc(OS(C)(=O)=O)cc2C1(C)C (stereo not given)	inactive	
CCc1ccc(C(=O)NN(C(=O)c2cc(C)cc(C)c2)C(C)(C)C)cc1	inactive	
CCOCN(C(=O)CCl)c1c(C)cccc1CC	inactive	
O=C(NC(=O)c1c(F)cccc1F)Nc1ccc(OC(F)(F)C(F)OC(F)(F)F)c(Cl)c1 (stereo not given)	inactive	
CCC(C)(C)C(=O)OC1=C(c2ccc(Cl)cc2Cl)C(=O)OC12CCCCC2	inactive	
O=[N+]([O-])c1c(Cl)c(Cl)c(Cl)c(Cl)c1Cl	inactive	
Cc1cc(C)nc(NC(=O)NS(=O)(=O)c2ccccc2C(=O)OC2COC2)n1	inactive	
CCOc1nc(NC)nc(NC(=O)NS(=O)(=O)c2ccccc2C(=O)OC)n1	inactive	
CCCN(CCC)c1c([N+](=O)[O-])cc(C(F)(F)F)cc1[N+](=O)[O-]	inactive	
COC(=O)c1ccccc1CS(=O)(=O)NC(=O)Nc1nc(OC)cc(OC)n1	inactive	
